From PubChem BioAssay
Sampled rows, rich in hits. Any-hit rate of the full collection: about 7.3%.
Luc counter – Kinase-Glo luciferase inhibition (counter-screen); Q27757; Kinase-Glo luciferase, ATP luminescence, 8 min; Potency, µM (highest dose often 38.3 µM), without a hit: at the top dose activity change, negative = inhibition, most hits filed as inhibitors; actives 0.28% (n = 200,000); AID 1379; further: on the % scale 0 is the no-effect control and ±100 the full control effect; nearly all actives have a fitted effect of over 60% in size
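Kinase-Glo luciferase light output from ATP and luciferin was measured with 10 uM ATP, within the enzyme's linear range. Buffer: 50 mM imidazole pH 7.2, 50 mM KCl, 7 mM MgCl2, 0.01% Tween 20, 0.05% BSA; luminescence read after 8 min at ambient temperature.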
SMN2 splice enh – enhancers of SMN2 splice variant expression; AID 1458; HEK293 SMN2-luciferase splicing reporter, luminescence, 30-36 h; actives 2.8% (n = 210,000); Potency, µM (highest dose often 46.1 µM), without a hit: at the highest dose activity change, positive = activation, most hits filed as activators; further: % of control where 0% means no effect; nearly all actives have a fitted effect of over 55% in size
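HEK293 cells carry an SMN2 minigene-luciferase reporter in which exon 7 inclusion puts luciferase in frame. Cells were seeded at 2000 cells/well, attached for 10-12 hours, then exposed to compounds for 30-36 hours at 37C before ONE-Glo luminescence.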
Rab9 promoter act – Rab9 promoter activation. actives 2.8% (n = 320,000). Potency, µM (doses to about 9.22 µM), without a hit: top-dose activation, negative = inhibition, most hits filed as activators. Huh7 Rab9 promoter-luciferase reporter, luminescence, 24 h; further: % of control where 0% means no effect; nearly all actives have a fitted effect of over 60% in size
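Steps: seed 1500 Huh7 Rab9-luc cells per well, rest 2 h at 37 °C; add compound in DMSO; incubate 24 h; add luciferase reagent, 10 min ambient; read luminescence.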
ELG1 genotoxic – induces genotoxicity in HEK293T cells with luciferase-tagged ELG1; HEK293T ELG1-luciferase reporter, luminescence, 16 h; Potency, µM (top dose mostly 46 µM), for inactives: at the top dose activity change, positive = activation, actives largely listed as activators; actives 1.3% (n = 330,000); further: % of control where 0% means no effect; nearly all actives have a fitted effect of over 60% in size
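Quantitative HTS format in 1536-well plates. HEK293T ELG1-luciferase reporter cells receive test compound and are incubated 16 hr at 37 °C, 5% CO2; ONE-Glo added, 30 min room temperature, then luminescence read.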
FLuc modulator – counter-screen for miR-21 project: firefly luciferase inhibitors or activators; P08659; purified FLuc, Km substrates, luminescence inhibition; Potency, µM (series often up to 57.5 µM), without a hit: at the highest dose activity change, negative = inhibition, actives largely listed as inhibitors; actives 6.9% (n = 360,000); AID 588342;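 further: plate controls were vehicle for no effect and reference inhibitor for full effect; nearly all actives have a fitted effect of over 55% in size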
Target sequence (P08659 whole entry, looked up): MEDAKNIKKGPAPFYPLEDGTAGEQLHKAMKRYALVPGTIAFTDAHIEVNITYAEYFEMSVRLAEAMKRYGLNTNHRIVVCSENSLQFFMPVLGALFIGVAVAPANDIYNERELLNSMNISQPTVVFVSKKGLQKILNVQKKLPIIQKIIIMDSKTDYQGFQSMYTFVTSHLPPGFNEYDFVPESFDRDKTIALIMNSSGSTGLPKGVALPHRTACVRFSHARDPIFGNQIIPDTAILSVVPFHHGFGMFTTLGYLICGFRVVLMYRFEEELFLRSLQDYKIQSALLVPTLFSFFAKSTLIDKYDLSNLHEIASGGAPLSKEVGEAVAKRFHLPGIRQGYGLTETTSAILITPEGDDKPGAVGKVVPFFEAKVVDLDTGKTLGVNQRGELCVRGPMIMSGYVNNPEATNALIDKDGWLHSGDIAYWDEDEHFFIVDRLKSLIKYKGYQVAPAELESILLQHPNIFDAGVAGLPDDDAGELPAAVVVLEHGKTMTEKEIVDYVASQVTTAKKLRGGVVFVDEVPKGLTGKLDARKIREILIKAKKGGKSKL
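Biochemical qHTS of compounds, final roughly 60 µM downward over six points, against 10 nM purified firefly luciferase using Km concentrations of substrates (10 uM D-luciferin, 10 uM ATP) in Tris acetate pH 7.5 buffer; luminescence output.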
NPC1 prom act – activators of NPC1 promoter; Potency, µM (titrated, usually from 9.22 µM), inactives show at the highest dose activation, usual class: activators; Huh7 NPC1 promoter luciferase reporter, 24 h; actives 2.4% (n = 320,000); AID 485313; further: % of control where 0% means no effect; nearly all actives have a fitted effect of over 60% in size
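Stably transfected Huh7 (NPC1 promoter→luciferase), 1500 cells/well in Opti-MEM + 10% FBS, 2 h settle, then compound 24 h at 37 °C. Luminescence after 10 min with Amplite reagent.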
* marks the source's active call; other numbers are inactive results; ? = inconclusive; / = not tested or not shown; [ ] = another dose, or the depositor's remark. The call rests on the fitted dose curve; in most records, active means well fitted curve in the direction sought with a large enough effect; inconclusive means small, poorly fitted or top-dose-only effect, or another doubt; inactive means no such curve, though single readings can be large; an effect the other way counts as inactive or inconclusive. Potency means the concentration at half of the fitted maximal effect.

SMILES	Luc counter	SMN2 splice enh	Rab9 promoter act	ELG1 genotoxic	FLuc modulator	NPC1 prom act
Cc1c(/C(O)=C2\C(=O)C(=O)N(CCN(C)C)C2c2ccco2)cnn1-c1ccccc1 (stereo unspecified)	1.5%	-4.6%	?	9.2µM*	26.9µM*	?
CCc1nnc(NC(=O)CSc2ncc(-c3ccccc3)n2C)s1	-1.3%	-19.0%	29.4%	18.4µM*	?	7.4%
Cc1ccccc1NC(=O)c1ccc2c(c1)N(C)CCS2	/	/	?	?	10.7µM*	?
CC(C)c1ccc(/C=C2\SC(=O)N(CC(=O)NC3CCS(=O)(=O)C3)C2=O)cc1 (stereo unspecified)	/	/	?	8.9%	1.07µM*	3.98µM*
Cc1cccc(N2CCN(S(=O)(=O)c3ccc(-c4cc(C(F)(F)F)on4)s3)CC2)c1C	/	/	/	/	-5.8%	/
CCc1cccc(CC)c1NC(=O)c1c(C)oc2ccc(O)c(CN3CCN(C)CC3)c12	/	-1.9%	/	/	3.6%	/
Cc1nn(C(=O)CNC(=O)c2ccccc2)c(C)c1C	0.5%	-0.8%	-10.9%	7.2%	-13.9%	-0.8%
COc1ccccc1N1CCN(C(=O)C2CCN(S(=O)(=O)c3cn(C)cn3)CC2)CC1	/	/	/	/	-0.6%	/
COc1ccc(NC(=O)Cn2c(=O)n(-c3cccc(C)c3)c(=O)c3c2c2cc(C)ccc2n3C)cc1Cl	/	-1.9%	/	/	-2.1%	/
CC(=O)Nc1ccc2oc(-c3ccccc3)nc2c1	-4.9%	10µM*	2.51µM*	?	7.57µM*	1.26µM*
C=CCn1c(C)cc(C(=O)CSc2nc3ccccc3c(=O)[nH]2)c1C	4.8%	-38.0%	0.794µM*	2.91µM*	9.53µM*	?
Cc1ccc(C)c(N=Nc2ccc(O)c3ncccc23)c1	-11.5%	-96.4%	8.1%	?	10.7µM*	?
O=C(NCc1noc2ccccc12)Nc1ccc(F)cc1F	/	/	/	/	-6.9%	/
COc1ccc(C2CC(=O)N(CC(=O)Nc3ccc(C(F)(F)F)cc3)c3ccccc3S2)cc1 (stereo unspecified)	/	-13.2%	/	/	10.7µM*	/
O=C(Nc1ccc(NC(=O)C2CC2)nc1)c1cccc(F)c1	/	/	4.47µM*	14.0%	?	?
CN1CCN(c2ncc3nc(CCc4ccccc4)c(=O)n(Cc4ccc(F)cc4)c3n2)CC1	-2.0%	-13.4%	/	/	/	/
O=C(NCCc1ccccc1)c1ccccc1Cl	/	/	0.447µM*	?	1.9µM*	0.355µM*
COc1cccc(C(=O)Nc2nnc(Cc3ccc(OC)c(OC)c3)s2)c1	/	/	-2.2%	-3.6%	0.1%	-2.1%
Cc1ccc2nc(N/N=C/c3ccccc3C#N)nc(-c3ccccc3)c2c1	4.4%	-8.1%	6.6%	-5.6%	10.7µM*	0.9%
Cc1cccc(Cn2cc(S(=O)(=O)c3ccccc3)c(=O)c3cc(F)c(N4CCOCC4)cc32)c1	/	/	/	/	1.0%	/
COc1ccc(C)cc1NC(=O)n1ncc2c(C)cccc21	/	/	28.2%	3.2%	7.57µM*	24.9%
Cc1cc(O)c(C(c2ccccc2)N2CCN(c3ccccc3)CC2)c(=O)n1Cc1ccco1 (stereo unspecified)	/	/	/	/	-14.7%	/
O=C(NCc1ccccc1)c1cc2ccc(O)cc2oc1=O	/	/	3.16µM*	?	12µM*	?
CCOC(=O)c1cc2c(=O)n3ccccc3nc2n(C(C)C)c1=NC(=O)C(C)(C)Oc1ccc(Cl)cc1	/	-5.0%	/	/	4.3%	/
Cc1cccc(NC(=O)c2cnc3ccccn3c2=O)c1	-15.4%	0.708µM*	0.316µM*	0.411µM*	0.675µM*	0.631µM*
SMILES	Luc counter	SMN2 splice enh	Rab9 promoter act	ELG1 genotoxic	FLuc modulator	NPC1 prom act
Cc1cc(C)c(OCC(=O)Nc2nc3ccccc3[nH]2)c(C)c1	1.9%	2.7%	-0.7%	0.8%	-13.2%	0.6%
Fc1ccccc1/C=N/Nc1nn[nH]n1	-2.7%	-15.9%	13.6%	4.9%	0.5%	-2.6%
O=C(NCCc1ccccc1Cl)c1ccc2c(=O)n(-c3ccccc3)c(=O)[nH]c2c1	/	-12.8%	/	/	-3.5%	/
Cc1ccc(C2/C(=C(\O)c3cnn(-c4ccccc4)c3C)C(=O)C(=O)N2CCN(C)C)o1 (stereo unspecified)	0.2%	-22.7%	?	-0.1%	-13.4%	?
C=CCNC(=O)c1cc(-c2ccc(Br)cc2)on1	-2.1%	11.2µM*	0.794µM*	?	?	1.26µM*
COc1ccc(OCC(=O)Nc2cc(NC(=O)COc3ccc(OC)cc3)cc(C(=O)O)c2)cc1	/	/	-0.2%	2.1%	?	3.8%
CCc1ccc(/C=C2\SC(=S)N(CCCC(=O)Nc3ccccc3C(=O)O)C2=O)cc1	/	/	-15.5%	-1.2%	?	-2.5%
CCc1ccc(CNC(=O)CN2C(=O)c3cccnc3Oc3ccc(Cl)cc32)cc1	/	/	/	/	-11.0%	/
Cc1ccc(-n2nnc(-c3nccs3)n2)cc1	/	/	?	0.231µM*	0.12µM*	?
O=c1oc2ccccc2cc1-c1ccc(O)cc1	-4.0%	?	3.55µM*	?	12µM*	?
CCOC(=O)Cc1nn(C)c(=O)c2ccccc12	-4.9%	5.62µM*	0.0%	4.9%	-1.1%	-1.5%
O=C(O)c1cccnc1Nc1ccc(Cl)cc1	1.3%	10µM*	?	-0.4%	16.9µM*	21.6%
CC(C)(C)c1ccc(Cn2cnc(-c3ccc([N+](=O)[O-])cc3)c2)cc1	-0.1%	27.2%	?	?	19µM*	?
O=C(N/N=C/c1ccc2c(c1)OCO2)c1sc2cc(Cl)ccc2c1Cl	-1.6%	5.4%	-4.8%	6.5%	?	-0.5%
COc1ccc(Cl)cc1NC(=S)NNC(=O)c1cccs1	-12.2%	/	-9.9%	-4.2%	26.9µM*	-2.4%
Cn1nnnc1SCc1ccc(C(=O)Nc2ccc(Br)cc2)cc1	-4.7%	-2.4%	?	?	6.01µM*	?
CCOc1ccc(-c2cn(-c3ccc(OC)cc3)c(SCC(=O)Nc3ccccc3Cl)n2)cc1	/	/	/	/	2.0%	/
Cc1c(Cl)cccc1NS(=O)(=O)c1ccc2[nH]cc(C(=O)NC3CCCC3)c(=O)c2c1	/	-6.6%	/	/	?	/
CCS(=O)(=O)c1ccccc1C(=O)Nc1ccc(-c2nc3ccccc3s2)cc1	/	/	/	/	9.53µM*	/
CS(=O)(=O)c1ccc2nc(NC(=O)Nc3ccccc3F)sc2c1	/	/	1.12µM*	?	0.536µM*	0.316µM*
CCN=C1NN=C(c2ccc(C)cc2)CS1	-13.9%	?	?	?	1.07µM*	?
Cc1cc2nc(-c3ccc(SCC(=O)Nc4nccs4)nc3)[nH]c2cc1C	-10.4%	?	2.51µM*	?	?	3.55µM*
Cc1ccc2nc(/C(C#N)=C/c3ccc(-c4ccccc4C(=O)O)o3)[nH]c2c1	/	/	0.0%	-0.5%	4.26µM*	-2.7%
Clc1ccc(SCc2cc(-c3ccccc3)no2)cc1	1.3%	-17.7%	21.4%	-1.9%	?	14.3%
CCc1ccc(C2=NNC(=Nc3cccc(S(=O)(=O)N(C)C)c3)SC2)cc1	-0.7%	-79.9%	10.0%	3.7%	10.7µM*	22.5%
